Screens as filed in PubChem BioAssay.
Sampled rows, rich in hits. Any-hit rate of the full collection: about 10%.
CtBP-E1A blk: qHTS Assay for Inhibitors of the CtBP/E1A Interaction. CtBP / adenovirus E1A interaction (AlphaScreen). AlphaScreen GST-E1A/His-CtBP binding, 1536-well; hits give low values. activity change, % (test concentration not listed). 340,000 compounds, 0.49% hits; in the data active = activity change below about -65%; inconclusive = mostly about -30% to -63%; note: % is set by controls: 0 for no effect and ±100 for the full control effect
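Steps: dispense buffer (Tris pH 8.0, NaCl 300 mM, TCEP 1 mM, BSA, Tween 20); add 5X protein mix (GST-E1A, His-CtBP, 125 nM each); pin 23 nL compound; 2 h at 37 °C, dark; add 5X beads (50 ug/mL); 1 h; read.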
JMJD2A Tudor: qHTS Assay for Inhibitors of JMJD2A-Tudor Domain; AlphaScreen JMJD2A-Tudor / H3K4me3 peptide binding; Lysine-specific demethylase 4A (Homo sapiens), O75164; 390,000 compounds, 4.4% hits; Potency, µM (top dose mostly 114 µM), inactives show top-dose activity change, negative = inhibition, usual class: inhibitors; AID 504339, 2011; note: potency is the fitted concentration of half-maximal effect; % is set by controls: 0 for no effect and ±100 for the full control effect; nearly all actives have a fitted effect of over 50% in size
Six1-Eya2 inh: qHTS Assay for Inhibitors of the Six1/Eya2 Interaction; Homeobox protein SIX1 (Homo sapiens) + Protein phosphatase EYA2 (Homo sapiens), …; AlphaScreen GST-Six1/His-Eya2 binding, biochemical; hits give low values; activity change, % (concentration not given with the values); 360,000 compounds, 0.56% hits; AID 651725, 2012; in the data active = activity change below about -65%; inconclusive = mostly about -30% to -63%; note: % is set by controls: 0 for no effect and ±100 for the full control effect
Target sequence (O00167 whole entry, looked up): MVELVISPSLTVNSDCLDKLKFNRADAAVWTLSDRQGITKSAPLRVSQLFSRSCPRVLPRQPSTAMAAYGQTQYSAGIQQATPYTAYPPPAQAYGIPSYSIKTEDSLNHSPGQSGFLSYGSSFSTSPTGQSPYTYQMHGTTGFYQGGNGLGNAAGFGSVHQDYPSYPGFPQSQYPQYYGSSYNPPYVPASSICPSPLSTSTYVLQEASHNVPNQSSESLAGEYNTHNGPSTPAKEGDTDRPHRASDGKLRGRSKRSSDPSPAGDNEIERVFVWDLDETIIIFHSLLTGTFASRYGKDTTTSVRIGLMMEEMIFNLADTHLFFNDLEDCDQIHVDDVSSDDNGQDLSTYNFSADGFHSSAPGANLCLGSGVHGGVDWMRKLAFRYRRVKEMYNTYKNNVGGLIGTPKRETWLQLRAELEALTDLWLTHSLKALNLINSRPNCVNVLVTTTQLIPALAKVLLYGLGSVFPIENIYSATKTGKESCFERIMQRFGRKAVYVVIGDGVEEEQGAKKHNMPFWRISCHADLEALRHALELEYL
Target sequence (Q15475 whole entry, looked up): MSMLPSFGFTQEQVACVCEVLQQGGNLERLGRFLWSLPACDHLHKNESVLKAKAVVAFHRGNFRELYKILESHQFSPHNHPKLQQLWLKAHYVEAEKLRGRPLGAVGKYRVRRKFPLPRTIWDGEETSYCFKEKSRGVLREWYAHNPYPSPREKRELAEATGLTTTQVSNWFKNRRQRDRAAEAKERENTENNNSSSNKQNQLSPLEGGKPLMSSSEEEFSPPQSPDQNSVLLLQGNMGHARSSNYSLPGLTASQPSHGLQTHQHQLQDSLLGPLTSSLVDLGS
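Homogeneous AlphaScreen proximity assay pairing GST-Six1 with His-tagged Eya2 (added as 5X mix: 250 nM and 500 nM) in 50 mM Tris pH 8.0, 300 mM NaCl, 1 mM TCEP. Glutathione donor and nickel acceptor beads; 1 h, 37 °C, dark.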
BAZ2B inh: qHTS Assay for Inhibitors of BAZ2B. AlphaScreen BAZ2B-H3K14Ac peptide displacement. AID 504333, 2011. Potency, µM (highest dose often 114 µM), inactives show top-dose activity change, negative = inhibition, actives largely listed as inhibitors. Bromodomain adjacent to zinc finger domain protein 2B (Homo sapiens), Q9UIF8. 360,000 compounds, 4.4% hits; note: potency is the fitted concentration of half-maximal effect; % is set by controls: 0 for no effect and ±100 for the full control effect; nearly all actives have a fitted effect of over 60% in size
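In this displacement format the biotinylated H3(5-23) peptide acetylated at Lys14 serves as ligand at 50 nM, with BAZ2B at 50 nM in PBS pH 7.4 containing 0.01% Tween-20. Donor and acceptor beads are 10 ug/mL final.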
G9a block: qHTS Assay for Inhibitors of Histone Lysine Methyltransferase G9a. Potency, µM (doses to about 102 µM), inactives show at the highest dose activity, negative = inhibition, actives largely listed as inhibitors. 350,000 compounds, 8.8% hits. G9a H3K9 monomethylation, AlphaScreen, 2 h; note: potency is the fitted concentration of half-maximal effect; % is set by controls: 0 for no effect and ±100 for the full control effect; nearly all actives have a fitted effect of over 75% in size
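Using a bead-based AlphaScreen, monomethylated H3K9 product from 2 h room-temperature reactions (G9a 20 nM, peptide 500 nM, SAM 20 uM) was detected with 0.5 ug/mL rabbit anti-H3K9me1 antibody.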
HP1b chromo inh: HTS for Inhibitors of HP1-beta Chromodomain Interactions with Methylated Histone Tails; 390,000 compounds, 0.56% hits; Potency, µM (titrated, usually from 114 µM), for inactives: at the top dose activity change, negative = inhibition, most hits filed as inhibitors; AlphaScreen HP1-beta / biotin-H3K9me3 peptide binding; AID 540317, 2011; Chromobox protein homolog 1 (Homo sapiens), P83916; note: potency is the fitted concentration of half-maximal effect; nearly all actives have a fitted effect of over 70% in size
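HP1-beta protein (50 nM final) preincubated 30 min at room temperature with biotinylated H3(1-18)K9me3 peptide (50 nM) in PBS pH 7.4, 0.01% Tween-20, then compound added for 30 min. AlphaScreen streptavidin donor/nickel chelate acceptor beads (10 ug/mL final), 30 min dark, luminescence read.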
* marks the source's active call; other numbers are inactive results; [ ] = dose if it differs, or a comment. Unless noted, calls come from the whole dose curve; as a rule, active = well fitted inhibition curve with a large enough effect; inconclusive = small, poorly fitted or top-dose-only effect; inactive = no such curve, though single readings can be large or run the other way.

Oc1ccc(Br)cc1C1C=C(c2ccc3c(c2)OCO3)NC(c2cccc(F)c2)N1 (configuration not stated) was read as JMJD2A Tudor inconclusive and HP1b chromo inh 6%.
Screening COc1ccc(Cl)cc1N(C)C(=O)Cc1noc2ccc(C)cc12 returned JMJD2A Tudor -36%, BAZ2B inh -36%, G9a block inconclusive and HP1b chromo inh -9%.
O=C(c1ccc(Cn2cc(Cl)cn2)o1)N1CCN(Cc2ccc3c(c2)OCO3)CC1 was read as CtBP-E1A blk -6, JMJD2A Tudor -18%, Six1-Eya2 inh 0, BAZ2B inh inconclusive, G9a block 45µM* and HP1b chromo inh 4%.
Screening CCCCSC1=C(C#N)C(c2ccccc2C)CC(=O)N1 (configuration not stated) returned CtBP-E1A blk 3, JMJD2A Tudor -13%, Six1-Eya2 inh -3, BAZ2B inh 8%, G9a block 7% and HP1b chromo inh 55%.
For O=P(O)(O)O[C@@H]1[C@H](O)[C@H](O)[C@@H](OP(=O)(O)O)[C@H](OP(=O)(O)O)[C@H]1O the results were G9a block 30%[59 µM].
For CN1CCC(N(C)S(=O)(=O)c2ccc(NC(=O)COc3cccc(Cl)c3)cc2)CC1 the results were CtBP-E1A blk -5, JMJD2A Tudor -22%, Six1-Eya2 inh -10, BAZ2B inh 3%, G9a block 40µM* and HP1b chromo inh -2%.
`Cc1ccc2c(c1)-c1c(cnn1CC(=O)N1CCN(c3cc(C)ccc3C)CC1)CO2` gave JMJD2A Tudor -14%, BAZ2B inh -1%, G9a block -1%[59 µM] and HP1b chromo inh 10%.
`NC(=O)C1CCN(C(=O)c2ccccc2NC(=O)c2nsc3ccccc23)CC1` gave JMJD2A Tudor 0%, BAZ2B inh 2%, G9a block 8%[59 µM] and HP1b chromo inh 24%[57 µM].
For O=C(c1ccc(S(=O)(=O)N2CCC(c3nc4ccccc4s3)CC2)cc1)N1CCCCC1 the results were CtBP-E1A blk 5, JMJD2A Tudor -18%, Six1-Eya2 inh 4 and HP1b chromo inh 22%.
COc1ccc(CCNC(=O)c2ccc3c(c2)sc2nc(-c4ccccc4)cn23)cc1OC was read as JMJD2A Tudor -11%, BAZ2B inh -23%, G9a block -21%[59 µM] and HP1b chromo inh 46%.
`CC(C)c1ccc(NC(=O)c2cnc3sc(N4CCCC4)nn3c2=O)cc1` gave JMJD2A Tudor -3%, BAZ2B inh 5%, G9a block 12%[59 µM] and HP1b chromo inh 55%.
Screening Cn1c(SCC(=O)c2ccccc2)nnc1C1COc2ccccc2O1 (configuration not stated) returned CtBP-E1A blk 6, JMJD2A Tudor -7%, Six1-Eya2 inh 7, BAZ2B inh -1% and HP1b chromo inh 45%.
COc1ccc(Br)cc1/C=N/N1C(=O)CSC1=S was read as CtBP-E1A blk -27, JMJD2A Tudor inconclusive, Six1-Eya2 inh -11, BAZ2B inh inconclusive, G9a block 79µM* and HP1b chromo inh inconclusive.
Screening CC(=O)Nc1ccc(CN2CCCCCCC2)cc1 returned CtBP-E1A blk 3, JMJD2A Tudor 3.2µM*, Six1-Eya2 inh 3, BAZ2B inh inconclusive, G9a block -44%[59 µM] and HP1b chromo inh inconclusive.
`COc1cc(C(=O)N/N=C(\C)c2ccccn2)cc(OC)c1OC` gave CtBP-E1A blk -4, JMJD2A Tudor -19%, Six1-Eya2 inh -8, BAZ2B inh -17%, G9a block 63% and HP1b chromo inh 20%.
Screening Cc1cccc(C)c1-n1c(C)cc(/C=N\Nc2ccc([N+](=O)[O-])cn2)c1C returned CtBP-E1A blk inconclusive, JMJD2A Tudor 28µM*, Six1-Eya2 inh inconclusive, BAZ2B inh -13%, G9a block inconclusive and HP1b chromo inh -23%.
For Cc1cccc(NC(=O)C2CCN(S(=O)(=O)c3cccc4nsnc34)CC2)c1C the results were JMJD2A Tudor -13%, G9a block -14%[59 µM] and HP1b chromo inh 20%.
Screening CCN(CC)CC(=O)c1ccc(-c2ccccc2)cc1 returned CtBP-E1A blk 44, JMJD2A Tudor inconclusive, Six1-Eya2 inh 19, BAZ2B inh 0%, G9a block inconclusive and HP1b chromo inh 5%.
`CC(C)c1ccc(N2C(=O)CC(Sc3nc4ccccc4o3)C2=O)cc1` (configuration not stated) gave CtBP-E1A blk 8, JMJD2A Tudor -15%, Six1-Eya2 inh 4, BAZ2B inh 0%, G9a block 45µM* and HP1b chromo inh 57%.
For O=C(NCC(c1ccco1)N1CCc2ccccc21)c1ccccc1Br (configuration not stated) the results were CtBP-E1A blk -4, JMJD2A Tudor inconclusive, Six1-Eya2 inh -24, BAZ2B inh inconclusive, G9a block 4%[0.501 µM] and HP1b chromo inh -26%.
For O=C(O)c1ccc(N/N=C2/CCSc3ccc(F)cc32)cc1 the results were CtBP-E1A blk -10, JMJD2A Tudor inconclusive, Six1-Eya2 inh -13, BAZ2B inh inconclusive, G9a block 50µM* and HP1b chromo inh -8%.
Screening O=C(NNc1nc2ccccc2s1)Nc1ccccc1 returned CtBP-E1A blk -7, JMJD2A Tudor -21%, Six1-Eya2 inh -3, BAZ2B inh -34%, G9a block 2%[59 µM] and HP1b chromo inh 21%.
Screening CCOc1cccc2sc(N(CCN(C)C)C(=O)c3cc4ccccc4cc3OC)nc12 returned CtBP-E1A blk inconclusive, JMJD2A Tudor 45µM*, Six1-Eya2 inh inconclusive, BAZ2B inh inconclusive, G9a block 40µM* and HP1b chromo inh -20%.
Screening O=C(CSc1nnc(-c2cc3ccccc3cc2O)n1Cc1ccco1)N1CCc2ccccc2C1 returned CtBP-E1A blk 8, JMJD2A Tudor -29%, Six1-Eya2 inh -1, BAZ2B inh -25%, G9a block inconclusive and HP1b chromo inh 23%.
Screening CS(=O)(=O)N1CCN(C2C3CC4CC(C3)CC2C4)CC1 (configuration not stated) returned CtBP-E1A blk -2, JMJD2A Tudor 10µM*, Six1-Eya2 inh 3, BAZ2B inh -6% and HP1b chromo inh inconclusive.
`COC(=O)c1ccc2c(c1)C(C)(C)C(/C=C/c1ccc(O)cc1)=[N+]2C` gave CtBP-E1A blk -16, JMJD2A Tudor 50µM*, Six1-Eya2 inh -7, BAZ2B inh 28µM*, G9a block 7.1µM* and HP1b chromo inh inconclusive.
